Source: PubChem
Sampled rows, rich in hits. Any-hit rate of the full collection: about 10%.
PTEN del growth – growth suppression of PTEN-null HCT116, primary screen, cell-based, CellTiter-Glo; viability, % at 10 µM; HCT116 PTEN-null viability, 60 h; hits give low values; hit rate 1.2% among 140,000; AID 827, 2007;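 active means viability at or below a set limit, 4 SD under the median of all tested compounds, cut at about 3.7% in these data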;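 further: PTEN knockout HCT116 line with beta catenin targeted HCT116 as companion control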
Lmaj promast – Leishmania major promastigote growth inhibition, primary screen | Leishmania major promastigotes, resazurin fluorescence viability | inhibition, % at 10 µM | hit rate 9% among 200,000; in the data active means inhibition above about 50%;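 further: promastigotes grown with compound for 44 hours at 28 °C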
bCat KO growth – primary screen for growth suppressors in beta-catenin knockout HCT116 cells (colon tumor, human) | HCT116 beta-catenin knockout viability, CellTiter-Glo, 60 h; hits give low values | viability, % at 10 µM | hit rate 1.5% among 140,000 | AID 818, 2007;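 active means viability at or under a set limit, the compound median less 4 SD, cut at about 6% in these data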
INS promoter inh – inhibitors of insulin promoter-driven GFP, primary screen, imaging, TRM-6 cells (human fetal islet line), eGFP reporter, cell count. reporter expression induced with tamoxifen. inhibition, % at 2 µM. hit rate 0.9% among 130,000. AID 1273, 2008;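 active means inhibition above the mean plus 3 SD, with well images judged a real hit on visual review, cut at about 60% in these data, passing the limit was not always enough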
ROMK mod – ROMK potassium channel modulators, primary screen, cell-based, thallium flux, MLSMR library; ATP-sensitive inward rectifier potassium channel 1 (Homo sapiens), P48048; Tet-inducible ROMK, thallium flux fluorescence; actives lie on both sides; B-score at 10 µM; hit rate 2% among 130,000; AID 1918, 2009;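 active means signal ratio slope over the read window, or its plate-corrected B-score, at least 3 SD from the plate mean, either direction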;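 further: B-score of the F/F0 ratio slope over 7 to 12 s after thallium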
Target sequence (P48048 whole entry, looked up): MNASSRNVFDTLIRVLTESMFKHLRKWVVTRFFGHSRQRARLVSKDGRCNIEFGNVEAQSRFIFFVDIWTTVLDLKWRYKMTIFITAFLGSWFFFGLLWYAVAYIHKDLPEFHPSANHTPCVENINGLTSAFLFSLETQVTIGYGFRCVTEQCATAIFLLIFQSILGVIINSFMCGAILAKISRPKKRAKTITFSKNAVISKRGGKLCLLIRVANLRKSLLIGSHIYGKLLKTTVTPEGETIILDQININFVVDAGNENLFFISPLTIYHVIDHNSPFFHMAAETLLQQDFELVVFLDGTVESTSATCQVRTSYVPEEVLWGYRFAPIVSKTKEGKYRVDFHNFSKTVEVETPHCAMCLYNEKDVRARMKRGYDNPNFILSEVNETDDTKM
p97 ATPase inh – inhibitors of human p97 ATPase, primary screen, biochemical; Transitional endoplasmic reticulum ATPase (Homo sapiens), P55072; inhibition, % at 8 µM; hit rate 0.42% among 220,000; recombinant p97 ATPase, Kinase-Glo ATP luminescence, 3 h; in the data active means inhibition above about 15%
Hits are given with their value; n = inactive; x = no result given.

SMILES	PTEN del growth	Lmaj promast	bCat KO growth	INS promoter inh	ROMK mod	p97 ATPase inh
O=C(CN1C2=NCCN2c2ccccc21)C12CC3CC(CC(C3)C1)C2	n	100.7	n	n	x	n
N#Cc1ccccc1Cn1c(=O)n(C2CCCC2)c(=O)c2ccccc21	n	n	n	n	n	n
O=C(Cn1ncc(Cl)c(Cl)c1=O)N1CCN(S(=O)(=O)c2ccc3ccccc3c2)CC1	1.1	99	1.1	x	x	n
O=C(Nc1ccc(N2CCCCC2)cc1)c1ccc2ccccc2n1	x	n	x	x	n	n
CC(C)(C)n1ncc2c(=O)n(Cc3cccc(Cl)c3)cnc21	x	n	x	n	x	n
O=c1[nH]c2ccccc2c(O)c1O	x	n	x	n	n	n
C/C(=N\NC(N)=O)c1cccc(Cl)c1	n	83	n	n	x	n
COc1ccc2c(c1)c(=O)c(Br)c(C)n2Cc1ccccc1	n	n	n	x	x	n
C/C(=N/NC(=O)c1ccc(Br)o1)c1cccc(NC(=O)c2ccc(C)o2)c1	n	92	n	n	x	n
Cc1[nH]c(=O)[nH]c(=O)c1S(=O)(=O)Nc1ccc(Oc2ccccc2)cc1	n	n	n	n	x	n
CCc1ccccc1NC(=O)CSc1nc2n[nH]c(C)c2c(=N)n1-c1ccc(OC)cc1	n	n	n	x	x	n
O=C(/C=C/c1ccc2c(c1)OCO2)Nc1nc2ccccc2s1	n	n	n	x	x	n
COc1ccc(OCCSc2ncccn2)cc1	n	n	n	x	x	n
S=C(Nc1ccc2nccnc2c1)N1CCOCC1	x	n	x	x	n	n
COc1ccc(NS(=O)(=O)c2ccc(O)c(NC(=O)c3ccc(S(=O)(=O)N4CCCCCC4)cc3)c2)cc1	n	n	n	n	n	n
Cc1cc(N/N=C/c2ccc([N+](=O)[O-])o2)nc2ccccc12	x	83.4	x	x	n	n
CCCCn1c(O)c(N=Nc2ccccn2)c2ccccc21	n	65.8	n	n	n	n
COc1ccc2c(c1)CCc1c(C(=O)NCCCn3ccnc3)noc1-2	n	100	n	n	n	n
CC1=C(C#N)C(=O)N(C2CCS(=O)(=O)C2)C(=O)/C1=C\c1ccco1 (centres undefined)	x	x	x	x	-2.91	34.2
O=[N+]([O-])c1cc(-c2n[nH]c(-c3ccccc3)n2)cc([N+](=O)[O-])c1	n	97.8	n	n	n	n
C=CCn1c(O)c(N=NC(=S)Nc2ccc(OC)c(Cl)c2)c2ccccc21	n	97	n	n	n	n
O=C(NC1CC1)C1=NOC(CNc2ncc(C(F)(F)F)cc2Cl)C1 (centres undefined)	n	n	n	n	n	n
C=CCN(C(=O)CNC(=O)c1ccco1)C(C(=O)NC1CCCCC1)c1ccc(OC)cc1 (centres undefined)	n	n	n	n	x	n
O=C(CN(Cc1ccccc1)S(=O)(=O)c1ccc2c(c1)OCCO2)Nc1ccc2c(c1)OCCO2	n	n	n	x	x	n
COc1ccccc1Nc1nc(N)nc(CN2CCC(Cc3ccccc3)CC2)n1	n	n	n	n	x	n
SMILES	PTEN del growth	Lmaj promast	bCat KO growth	INS promoter inh	ROMK mod	p97 ATPase inh
O=S(=O)(c1ccc2ccccc2c1)N1CCN(C(=S)Nc2ccc(F)c(Cl)c2)CC1	n	90	n	n	n	n
S=C1NC2(CCCCC2)NN1c1ccccc1	x	81.3	x	x	x	n
COc1ccc(NC(C)C(=O)N/N=C/c2ccc([N+](=O)[O-])s2)cc1 (centres undefined)	x	100.3	x	x	n	n
Cn1cc(/C=N\O)nc2c(=O)n(-c3ccccc3)c(=O)nc1-2	x	n	x	x	n	n
CNC(=O)C1=C(C)n2c(nc3ccccc32)NC1c1ccc(OC)cc1 (centres undefined)	n	n	n	n	n	n
Cc1ccc(/C=C/C(=O)NC(=S)Nc2ccccc2C(=O)NC2CCCCC2)cc1	n	83	n	n	x	n
FC(F)(F)c1nc2ccccc2n2c(-c3ccc(Cl)cc3)nnc12	n	n	4.8	n	x	n
O=C(O)c1ccc(S(=O)(=O)c2ccc3c(c2)C(=O)N(NC(=O)c2cccnc2)C3=O)cc1	x	x	x	x	x	n
O=S(=O)(Nc1cccc2ncccc12)c1cccs1	1.5	100	1.7	x	x	n
Cc1ccc2c(CC(=O)Nc3cccc(S(=O)(=O)N4CCOCC4)c3)coc2c1	x	n	x	n	n	n
Cc1cc(C)c(S(=O)(=O)Nc2ccc3c(c2)CCC3)c(C)c1	n	91	n	n	n	n
O=C(NCC(c1cccnc1)N1CCN(c2ccc(F)cc2)CC1)c1ccco1 (centres undefined)	x	71.9	x	x	x	n
